{"source": "PubChem BioAssay AID485314", "about": "(National Center for Advancing Translational Sciences (NCATS), 2010)", "note": "Hit rate of the full screen: of about 340,000 compounds, about 4,500 (1.3%) were called active. Another 5% or so got no clear call; they are omitted. The sample as a whole holds a higher share of actives than the screen did. A number with no mark means an inactive call. The call rests on the fitted dose curve; in most records, active means well fitted inhibition curve with a large enough effect; inconclusive means small, poorly fitted or top-dose-only effect, or another doubt; inactive means no such curve, though single readings can be large or run the other way. On the % scale 0 is the no-effect control and ±100 the full control effect; potency means the concentration at half of the fitted maximal effect.", "data": [{"target": "DNA polymerase beta (Homo sapiens) (UniProt P06746)", "assay": "qHTS Assay for Inhibitors of DNA Polymerase Beta", "details": "Pol beta primer extension/strand displacement, fluorescence kinetic; series mostly up to 114 µM; activity change, negative = inhibition: at the top concentration", "in_short": "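Pol beta (10 nM) and compounds were preincubated 15 min at room temperature, then 50 nM substrate (final) started primer extension/strand displacement. Reads were taken at 0 and 10 min; concentration-response data were fitted to a four-parameter Hill equation.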", "units": {"activity change, negative = inhibition": "%"}, "values": [{"smiles": "Cc1cc(C)cc(NC(=O)c2cnc3sc(N4CCCC4)nn3c2=O)c1", "activity change, negative = inhibition": -0.911}, {"smiles": "CC1=C(C)C(=O)OC(C(C)C2CCC3C4CC=C5CC(OC6OC(COC7OC(CO)C(O)C(O)C7O)C(O)C(O)C6O)CC(O)C5(C)C4CCC23C)C1", "note": "(configuration not stated)", "activity change, negative = inhibition": 0.697}, {"smiles": "CC1=Nc2cc(C(=O)NCc3ccc(C)cc3)ccc2Sc2ccc(Cl)cc21", "activity change, negative = inhibition": 8.49}, {"smiles": "COc1ccc(NC(=O)c2cnc(NS(=O)(=O)c3ccccc3)nc2)cc1", "activity change, negative = inhibition": 5.86}, {"smiles": "Oc1ccc(-c2nc3ccc(Cl)cn3c2Nc2ccc3c(c2)OCO3)cc1", "activity change, negative = inhibition": -2.41}, {"smiles": "O=C(CC1N=C2c3ccccc3N=C(SCc3ccc(F)cc3)N2C1=O)NCc1cccs1", "note": "(configuration not stated)", "activity change, negative = inhibition": 2.97}, {"smiles": "CC(=O)c1cccc(Nc2ccc3cc(S(=O)(=O)N4CCC(C)CC4)ccc3n2)c1", "activity change, negative = inhibition": -0.0137}, {"smiles": "NC(=O)CCN1CCN(S(=O)(=O)/C=C/c2ccccc2)CC1", "activity change, negative = inhibition": 17.7}, {"smiles": "c1ccc(CSc2nnc(-c3ccco3)c(-c3ccco3)n2)cc1", "Potency": "7.94 µM (active)"}, {"smiles": "CC(C)Oc1ccc(/C=C(\\NC(=O)/C=C/c2ccco2)C(=O)NCCc2nc3ccccc3[nH]2)cc1", "activity change, negative = inhibition": -0.381}, {"smiles": "O=C(CN1CCN(S(=O)(=O)c2cc(Cl)ccc2Cl)CC1)c1ccc(O)c(O)c1", "Potency": "3.16 µM (active)"}, {"smiles": "COc1ccc(NC(=O)c2ccco2)cc1NC(=O)COc1ccc(C)c(C)c1", "Potency": "11.2 µM (active)"}, {"smiles": "Cc1ccc(Nc2cc(=O)n(C3CCCCC3)c(=O)[nH]2)cc1C", "Potency": "56.2 µM (active)"}, {"smiles": "COC/C=C/C1=CC2=CC(=O)C(C)(OC(=O)CCC(=O)OC)C(=O)C2=CO1", "note": "(configuration not stated)", "Potency": "39.8 µM (active)"}, {"smiles": "CC(=O)Nc1cc(C(=O)NCc2ccc(F)cc2Cl)ccc1Sc1ccc(Cl)cc1", "activity change, negative = inhibition": -16.2}, {"smiles": "CCOc1ccccc1C(=O)NCc1ccc2c(c1)CCN2C(=O)c1ccc(F)cc1", "activity change, negative = inhibition": 7.58}, {"smiles": "O=C(NCCCO)C(=O)Nc1c2c(nn1-c1ccc(F)cc1)CSC2", "activity change, negative = inhibition": -5.48}, {"smiles": "CC(=O)N1CCc2cc(Br)cc(S(=O)(=O)CCC(=O)NCCc3ccc(Cl)cc3)c21", "activity change, negative = inhibition": 40.7}, {"smiles": "Cc1ccc(C)c(N2CCN(C(c3ccccc3)c3nnc(-c4ccccc4)o3)CC2)c1", "note": "(configuration not stated)", "activity change, negative = inhibition": 2.47}, {"smiles": "Cc1ccc(NC(=O)CCCn2c(=O)c3cccn3c3ccccc32)cc1Cl", "activity change, negative = inhibition": 3.08}, {"smiles": "CN(Cc1ccccc1)S(=O)(=O)c1ccc(F)c(C(=O)Nc2cccc(Cl)c2Cl)c1", "activity change, negative = inhibition": 3.34}, {"smiles": "CCC(=O)N1c2ccccc2CC1C(=O)N1CCN(c2cccc(OC)c2)CC1", "note": "(configuration not stated)", "activity change, negative = inhibition": -16}, {"smiles": "COc1cccc(-n2cc(C(=O)NCc3cccc(Cl)c3)c3ccccc3c2=O)c1", "activity change, negative = inhibition": 12.9}, {"smiles": "COc1cccc(NC(=O)CSc2cc(=O)n(C)c3ccc(Cl)cc23)c1", "activity change, negative = inhibition": 17.1}, {"smiles": "O=C(COC(=O)[C@H](Cc1ccccc1)NC(=O)c1cccs1)Nc1cc(F)ccc1F", "Potency": "79.4 µM (active)"}, {"smiles": "O=C(O)C1=C[C@H](c2cccs2)C[C@H](OCCCCO)O1", "activity change, negative = inhibition": -25.8}, {"smiles": "O=C(Nc1nnc(Cc2ccc(Cl)cc2)s1)c1ccncc1", "activity change, negative = inhibition": 3.6}]}]}
